Measurements taken from PubChem BioAssay AID1508645 (National Center for Advancing Translational Sciences (NCATS), 2021).
Results filed as inconclusive are left out. Where a call stands in place of a potency, no number is given. The source made the active and inactive calls. The call rests on the fitted dose curve; in most records, active means well fitted cell-killing curve with a large enough effect; inconclusive means small, poorly fitted or top-dose-only effect, or effect the other way; inactive means no such curve, though single readings can be large or run the other way.

Test: Cell viability assay in S16 Pmp22-HiBiT cells
Conditions: S16 Schwann Pmp22-HiBiT viability, CellTiter-Glo, 24 h; series mostly up to 27.9 µM
From the text: Assay Provider: Jim Inglese Ph.D. National Center for Advancing Translational Science, National Institutes of Health, Rockville, MD CMT is a heterogeneous group of neurological disorders that affect approximately 1 in 2,500 people. In particular, the most common form of CMT, CMT1A is genetically linked to the duplication of the PMP22 gene which leads to Schwann cell overexpression, thus manifesting itself as a typical case of dose-sensitive diseases. To identify small molecule compounds that can mediate the expression of PMP22 we developed a phenotypic assay screening strategy by utilizing genome editing techniques to construct Schwann cell lines containing novel reporter technology to monitor the transcriptional or translational regulation of PMP22. For high sensitivity we use a bioluminescent reporter system embedded in the 3' UTR of the PMP22 gene (S16(c9) Pmp22-F2sN) to identify compounds that inhibit gene expression. […] We can further discriminate the effect of all transcriptionally active molecules on PMP22 translation or stability with an assay that incorporates a short NLuc peptide (HiBiT) at the C-terminus of expressed PMP22 (S16(f8) PMP22-HiBiT) allowing alpha complementation and luminescence detection of membrane-associated PMP22 protein. These assays were screened against the NCATS Sytravon Library Collection. Miniaturization of these assays to 1536-well plate format for quantitative high throughput screening (qHTS) yielded rich data sets immediately from the qHTS assay (S16(c9) Pmp22-F2sN), when compared with data from a cell viability assay (Cell TiterGlo) to identify compounds that decreased the output signals through cellular toxicity to streamline the selection process of actives for subsequent characterization using the HiBiT assay (S16(f8) PMP22-HiBiT).
Cell viability assay in S16 Pmp22-HiBiT cells PROTOCOL TABLE (format as described by Inglese J, Shamu CE and Guy RK. 2007) SEQUENCE No. (e.g., 1, 2, 3, etc.); PARAMETER (e.g., Cells, Incubation, Reagent, etc.); VALUE and DESCRIPTION. 1. Cells. Add 500-1,000 cells in 4 uL in growth media (DMEM High Glucose, No Phenol Red media + 10% heat-inactivated FBS + 1% Pen/Strep supplemented media) per well into Greiner 1536-well white/solid bottom high base, TC-treated plates. 2. Compounds. Library compounds and controls added at 23nL per well, transferred by Pin Tool. 3. Incubation. Incubate plates at 37C, 5% CO2, 95% RH for 24 h. 4. Reagent. Add 3uL CellTiter-Glo per well of Greiner 1536-well plates. 5. Incubation. Incubate plates at room temperature for 15 min., protect from light. 6. Detector. Luminescence measured using CCD-based camera (Viewlux). NOTES (numbers refer to Sequence numbers above; values are from representative experiments) 6. Luminescence Read: Clear filter; Exposure = 1 sec, Gain = High, Speed = Slow, Binning = 2X REFERENCES: 1. Inglese J, Shamu CE and Guy RK, Reporting data from high throughput screening of small molecule libraries, Nature Chemical Biology, 2007, 3(8): 438-441. doi.org/10.1038/nchembio0807-438 2. Yasgar A, Shinn P, Jadhav A, Auld DS, Michael S, Zheng W, Austin CP, Inglese J and Simeonov A, Compound Management for Quantitative High-Throughput Screening. J. Assoc. Lab. Auto., 2008, 13: 79-89. doi: 10.1016/j.jala.2007.12.004

SMILES | Potency
Cc1ccc(NC(=O)N2CCc3cc(S(=O)(=O)N4CCC(C)CC4)ccc32)cc1F | inactive
COc1ccc(Nc2nc3c(S(=O)(=O)c4ccccc4)nnn3c3ccc(Cl)cc23)cc1 | inactive
CCCn1c(=N)c(C(=O)NC(C)c2ccccc2)cc2c(=O)n3ccccc3nc21 (centres undefined) | inactive
COc1ccc(CCNC(=O)Cn2c(-c3cccs3)cc3cc(F)ccc32)cc1OC | inactive
